The text below walks through data of ChEMBL document CHEMBL3988442, “University of Dundee, Small-Polar-MMV Screening Library” (2021).

The whole screen tested about 48,000 compounds, of which about 13,000 (27%) showed an effect of 50% or more. The list shows a part of the results.

This experiment deals with Wolbachia pipientis. Description: Anti-Wolbachia Cell-Based Screen. Type of experiment: functional. Set-up: scale not given: in the data most compounds retested in dose-response had high values. Conditions: 5 µM.
With `COC(=O)N1CCCN(C(=O)NCc2ccc(Cl)s2)CC1`, the “Percent Effect” value was 11.92%.

On to `COC(=O)c1cccn1C1CCN(Cc2cccc(C(N)=O)c2)CC1`, for which the “Percent Effect” value is on record as 132.6%.

On to `CC(C)(C)CN1Cc2cc3c(cc2NCCC1=O)OCO3`, for which the “Percent Effect” value came out at 93.04%.

For `CN(C)c1nc(O)cc(C2CCN(C(=O)Cc3ccccn3)C2)n1` (centres undefined), the “Percent Effect” value was found to be 148.4%.

`CCc1nc(CN2CCCN(C(=O)c3ccccc3)CC2)cs1`: the “Percent Effect” value was 5.45%.

`COc1ccc(-c2cc(C(=O)Nc3nc[nH]n3)[nH]n2)cc1`: the “Percent Effect” value was 117.7%.

As to `CS(=O)(=O)N[C@H]1CCO[C@]2(CCN(CC3CCOCC3)C2)C1.O=C(O)C(F)(F)F`, the “Percent Effect” value was 0.7443%.

Regarding `CCN(Cc1noc(C2CC2)n1)C(=O)c1onc2ccccc12`, the “Percent Effect” value is recorded as 98.35%.

`CN(Cc1ccccn1)C(C(=O)O)c1ccc2c(c1)OCO2` (centres undefined): the “Percent Effect” value was determined as 99.57%.

Consider `CCCc1nc(C(=O)N(C)Cc2cnn(-c3cccc(OC)c3)c2)cs1`, for which the “Percent Effect” value is reported as -14.16%.

As for `OCCN1CCN(Cc2cn(-c3ccccc3)nn2)CC1`, the “Percent Effect” value was found to be -6.326%.

As to `CCc1c(C(=O)NC2CCS(=O)(=O)C2)cnn1-c1ccc(F)cc1` (centres undefined), the “Percent Effect” value was found to be 9.191%.

For `O=C(Nc1ccc(-c2ccccc2)cn1)C1CCCN1C(=O)C1CC1` (centres undefined), the “Percent Effect” value is listed as -4.535%.

`CC(C)n1ncc2c1NC(=O)CSC2C(C)(C)C` (centres undefined): the “Percent Effect” value is recorded as 1.885%.

As to `Cc1cc(CNC(=O)Cc2cccs2)ccc1S(C)(=O)=O`, the “Percent Effect” value is -11.25%.

As for `CC(=O)NCC1CCCN(C(=O)Cc2c(C)noc2C)C1` (centres undefined), the “Percent Effect” value is listed as 118.6%.

With `Cc1nonc1NC(=O)C1SCCc2sccc21` (centres undefined), the “Percent Effect” value was -12.22%.

`CO[C@H]1C[C@@H](O)C12CCN(C(=O)CCSCc1ccc(F)cc1)CC2`: the “Percent Effect” value is 11.02%.

Regarding `CCC1CN(C(=O)c2ccc(=O)[nH]n2)CCC(=O)N1Cc1ccccc1` (centres undefined), the “Percent Effect” value is 3.625%.

Turning to `COc1ccc(-c2nnc(CNCCn3cc(C)cn3)o2)cc1`, the “Percent Effect” value is 93.96%.

Consider `Cc1cc(N2CCC(Cc3cccnc3)CC2)ncn1`, for which the “Percent Effect” value came to 156%.

For the compound `O=C(NC1CC1)N1CCc2ccc(=O)n(Cc3ccncc3)c2CC1`, the “Percent Effect” value is reported as 23.4%.

On to `CN(C)CC1CSCCCN1C(=O)c1ccc(-n2cccc2)cc1` (centres undefined), for which the “Percent Effect” value was found to be 106.7%.

As for `CC(C)COCC1CN(Cc2ccc3c(c2)OCO3)Cc2ncn(C)c21.O=C(O)C(F)(F)F.O=C(O)C(F)(F)F` (centres undefined), the “Percent Effect” value is listed as 29.31%.

For the compound `CCS(=O)(=O)NCC1OCCc2cn(CC3CCOCC3)nc21` (centres undefined), the “Percent Effect” value is listed as -7.17%.

Turning to `CCc1cccc(CC(=O)NC2CCN(C(=O)NC(C)(C)C)CC2)c1`, the “Percent Effect” value is given as -13.61%.

For `O=C(c1ccc[nH]1)N1CCCC1c1nc(-c2ccccc2)n[nH]1` (centres undefined), the “Percent Effect” value is given as 3.184%.

With `CC(=O)N1CCC2(CC1)CC(NS(C)(=O)=O)c1ccccc1O2` (centres undefined), the “Percent Effect” value is on record as 119.8%.

`CC(NC(=O)CN1C=Nc2ccccc2S1(=O)=O)c1ccccc1` (centres undefined): the “Percent Effect” value was 1.961%.

As for `COCc1ccc(C(=O)N2CCCN(C(=O)OCC(C)C)CC2)cc1`, the “Percent Effect” value turned out to be 6.896%.

Consider `COc1ccc(CN[C@H]2CC[C@@]3(CCC(=O)N3)CC2)cc1.O=C(O)C(F)(F)F`, for which the “Percent Effect” value came out at 13.86%.

With `CCC(C)NC(=O)c1cccc(CNC(=O)CC(F)(F)F)c1` (centres undefined), the “Percent Effect” value is on record as 4.521%.

Take `CC1CCN(CCCNC(=O)Nc2cc3c(cc2Br)OCCO3)CC1`: the “Percent Effect” value amounted to -0.7212%.

As for `CNc1nc(CNC(=O)Nc2cccc(-c3nnco3)c2)cs1`, the “Percent Effect” value was determined as -5.762%.

With `Cn1ccnc1CN1CCN(CC2CC2)[C@@H]2CS(=O)(=O)C[C@@H]21`, the “Percent Effect” value is reported as 106.1%.

For the compound `CC(=O)N1CCc2[nH]nc(C(=O)N3CC=CC3)c2C1`, the “Percent Effect” value is -70.9%.

Regarding `Cc1noc([C@@H](C)NCc2ccc(F)cc2)c1C(=O)O.Cl`, the “Percent Effect” value is on record as -4.042%.

In the case of `CS(=O)(=O)N1CCc2ccc(=O)n(CCN3CCCC3)c2CC1.O=C(O)C(F)(F)F`, the “Percent Effect” value was found to be 96.15%.

Take `CCSc1ccc(NC(=O)NC2CCc3[nH]ncc3C2)cn1` (centres undefined): the “Percent Effect” value is reported as -2.569%.

Regarding `CCCNC(=O)c1cccc2ncccc12`, the “Percent Effect” value is reported as 14.09%.

Regarding `CCn1c(C(=O)N2CCN(CC(C)O)CC2)cc2ccccc21` (centres undefined), the “Percent Effect” value is recorded as -3.08%.

As to `Cc1cnn(CC2CCCN2C(=O)c2sccc2C#N)c1` (centres undefined), the “Percent Effect” value stood at -6.888%.

For the compound `CSCC[C@H](NC(=O)Cn1ccc2c(Cl)cccc21)C(=O)O`, the “Percent Effect” value is reported as 2.833%.

Take `CC(C)(O)c1cn(C2CCN(C(=O)CCC3CCCC3)CC2)nn1`: the “Percent Effect” value was 7.362%.

Consider `CS(=O)(=O)N1CCCCCC1C1CCN(c2ncccn2)CC1` (centres undefined), for which the “Percent Effect” value is recorded as -4.856%.

As to `COCC(C)N(C)C(=O)CCc1c(C)nc2c(C#N)cnn2c1C` (centres undefined), the “Percent Effect” value was -1.234%.

Turning to `CC1CCCCN1C1CN(c2nc(C3CCCC3)nc3c2cnn3C)C1` (centres undefined), the “Percent Effect” value is 0.03102%.

Regarding `CN(C)S(=O)(=O)N1C[C@@H]2COC[C@]2(COc2ccccn2)C1.O=C(O)C(F)(F)F`, the “Percent Effect” value worked out at 82.39%.

Regarding `Cc1nc(N2CCOc3ccc(CO)cc3C2)c2c(C)noc2n1`, the “Percent Effect” value is recorded as -4.645%.

On to `CC(C)CN1CCCC(c2nc(O)c3cc(F)ccc3n2)C1` (centres undefined), for which the “Percent Effect” value is given as 102.2%.

Turning to `CCOCCCNC(=O)CN(c1ccc(F)c(F)c1)S(C)(=O)=O`, the “Percent Effect” value is recorded as 103.3%.

In the case of `Cc1cc(S(=O)(=O)NCC2CNCCOC2)c(C)cc1Cl` (centres undefined), the “Percent Effect” value is given as -6.904%.

Regarding `CC(C)Cc1nc(CN2CCC3(CCCO3)CCC2=O)no1` (centres undefined), the “Percent Effect” value was -10.71%.

On to `O=C(O)CNC(=O)Cc1csc(-c2ccccc2F)n1`, for which the “Percent Effect” value turned out to be 127.8%.
